The values below come from PubChem BioAssay (NCI).

Holding throughout (assay): NCI-60 one-dose screen, 48 h (100 = growth as untreated, 0 = no growth, -100 = all killed)
The subject of experiment [1] is SK-MEL-2 melanoma. The following applies: 10 µM unless noted.
In experiment [2] the test system is SN12C renal. Particulars: 10 µM unless noted.
Experiment [3] has as its system UO-31 renal. The following applies: 10 µM unless noted.
Experiment [4] deals with TK-10 renal. Particulars: 10 µM unless noted.
Experiment [5] concerns ACHN renal. Particulars: 10 µM unless noted.
For experiment [6], the system named is CAKI-1 renal. The following applies: 10 µM unless noted.
In experiment [7] the test system is HL-60(TB) leukemia. The following applies: 10 µM unless noted.
Experiment [8] has as its system CCRF-CEM leukemia. The following applies: 10 µM unless noted.
Experiment [9] has as its system MOLT-4 leukemia. The following applies: 10 µM unless noted.
Experiment [10] has as its system SR leukemia. The following applies: 10 µM unless noted.
Experiment [11] relates to RPMI-8226 leukemia. Particulars: 10 µM unless noted.
Experiment [12] deals with OVCAR-5 ovarian. Particulars: 10 µM unless noted.
Experiment [13] deals with OVCAR-4 ovarian. Particulars: 10 µM unless noted.
The subject of experiment [14] is SK-OV-3 ovarian. Particulars: 10 µM unless noted.
The subject of experiment [15] is IGROV1 ovarian. The following applies: 10 µM unless noted.
Experiment [16] relates to OVCAR-3 ovarian. The following applies: 10 µM unless noted.
Experiment [17] relates to A498 renal. The following applies: 10 µM.
For experiment [18], the system named is OVCAR-8 ovarian. Particulars: 10 µM unless noted.
In experiment [19] the test system is HS 578T breast. The following applies: 10 µM unless noted.

This is part of a sample that, as a whole, favours compounds with a hit. Of some 83,000 tested, about 20% had one in any assay.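 Growth was measured after 48 h exposure to one concentration of compound in 96-well plates. Values under 10 count as active.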 Values without a mark were called inactive. The source made the active and inactive calls.

For the compound `CCC1CC(O)c2c(O)c3c(c(O)c2C1O)C(=O)c1cccc(O)c1C3=O` (stereo unspecified) (tested in a mixture with another compound), the growth was -63% (active) in [1]; 0.851% (active) in experiment [2]; -32.9% (active) in [3]; -13.7% (active) in experiment [4]; -18.1% (active) in experiment [5]; 0.243% (active) in experiment [6]. In addition, the growth in experiment [7] was -45.5% (active); in experiment [8], -21.5% (active); in experiment [9], -23.3% (active); in experiment [10] it was -0.491% (active); in experiment [11], -35.8% (active); in experiment [12], -78.2% (active). Further, the growth was -21.6% (active) in experiment [13], 11.1% in experiment [14], -53.5% (active) in [15] and -12% (active) in experiment [16].

Regarding `C/C(=C\c1ccn(-c2ccccc2N)n1)[C@@H]1C[C@@H]2O[C@]2(C)CCC[C@H](C)[C@H](O)[C@@H](C)C(=O)C(C)(C)[C@@H](O)CC(=O)O1`, the growth in [1] was 33.2%; in [2] it was 38%; in [3], 41.5%; in [4] it was 51.6%; in [5], 46.3%; in experiment [6] it was 40.4%. For the same compound, the growth in experiment [17] is 13%; in experiment [8], 19.6%; in experiment [9] it was 12.4%; in [10], 17.4%; in [11], 15.3%; in [18] it was 26.2%. For the same compound, the growth is 31.6% in experiment [12]; 51.2% in [13]; 40.2% in experiment [14]; 41.5% in [15]; -2.9% (active) in experiment [16]; 7.14% (active) in experiment [19].

For the compound `CCCCCSC1C2C(=O)C(Br)=CC13CCNc1c(O)c4c5c(c13)=[N+]2CCC=5C=N4` (stereo unspecified), the growth in experiment [1] was -54.8% (active); in experiment [2] it was -61.9% (active); in experiment [3], -66.9% (active); in experiment [4], -52.4% (active); in experiment [5], -90.2% (active); in experiment [17] it was 12.2%. The growth was -40.8% (active) in experiment [7]; -13.5% (active) in experiment [8]; -45.5% (active) in [9]; -14.1% (active) in experiment [10]; -17% (active) in [11]; -30.2% (active) in experiment [18]. For the same compound, the growth in experiment [12] was -55.2% (active); in experiment [13], -88.6% (active); in [14], -2.42% (active); in experiment [15], -64.6% (active); in experiment [16], -79.5% (active); in experiment [19], 4.01% (active).

Regarding `CCCCOc1ccc(C(N)Cc2ccccc2)cc1` (stereo unspecified), the growth was 107% in [1]; 95.4% in experiment [2]; 74.6% in experiment [3]; 98% in experiment [4]; 90.5% in [5]; 84.1% in experiment [6]. Also, the growth is 65% in [17]; 84.7% in [7]; 98.5% in experiment [8]; 85.5% in experiment [9]; 80.5% in experiment [11]; 97.6% in experiment [18]. Also, the growth in experiment [12] is 95.9%; in experiment [13], 107%; in experiment [14], 114%; in experiment [15] it was 88.2%; in experiment [16] it was 102%.

As to `C[C@]12C[C@@H](CO)[C@H](O)C[C@@H]1CC[C@@H]1[C@@H]2CC[C@]2(C)[C@@H](O)CC[C@@H]12`, the growth in experiment [1] is 86%; in experiment [2] it was 106%; in experiment [3], 89.6%; in experiment [4], 103%; in experiment [5], 101%; in [6] it was 94.1%. The growth in experiment [7] was 71%; in experiment [9], 85.8%; in experiment [10] it was 79.4%; in experiment [11], 91.9%; in experiment [18] it was 96.8%; in [12] it was 104%. Besides, the growth was 105% in experiment [13], 106% in [14], 105% in experiment [15] and 101% in experiment [16].

Take `COc1cccc2c1c(C(=O)C(=O)Nc1ccn[nH]1)cn2Cc1ccc(F)cc1`: the growth in experiment [1] is 93.8%; in [2], 100%; in experiment [3], 89%; in [4], 51.7%; in experiment [5], 101%; in [6] it was 46.7%. The growth in experiment [7] was 115%; in [8], 93.2%; in experiment [9], 97.5%; in [11], 96.8%; in experiment [18], 101%; in [12], 91.2%. The growth in experiment [13] was 110%; in experiment [14] it was 95.9%; in experiment [15] it was 84.7%; in experiment [16], 106%; in [19] it was 100%.

As for `COC[C@@H]1C[C@@]2(C)[C@@H](CC[C@@H]3[C@@H]2CC[C@@]2(C)[C@H]3CC[C@]2(C)O)CC1=O`, the growth was 83.2% in experiment [1]; 107% in experiment [2]; 91.1% in experiment [3]; 85.2% in [4]; 92.6% in experiment [5]; 94.4% in [6]. The growth in [7] is 78.6%; in experiment [9] it was 90.4%; in experiment [10], 83.7%; in [11], 84.5%; in experiment [18], 95.8%; in experiment [12], 97.9%. Besides, the growth in experiment [13] was 101%; in experiment [14] it was 98.7%; in experiment [15], 98.9%; in experiment [16] it was 106%.

As for `OCCCCCNC1CCCCC1`, the growth in [1] was 80.7%; in experiment [2], 105%; in [3] it was 87.5%; in experiment [4] it was 86.5%; in experiment [5] it was 94.1%; in experiment [6] it was 101%. The growth was 91.7% in experiment [7]; 83.9% in experiment [9]; 89.7% in experiment [10]; 102% in experiment [11]; 103% in experiment [18]; 86.3% in experiment [12]. In addition, the growth was 103% in experiment [13], 102% in [14], 103% in [15] and 125% in experiment [16].

Take `NC(CCl)CCl`: the growth is 124% in [1]; 101% in experiment [2]; 93.3% in experiment [3]; 111% in experiment [4]; 104% in experiment [5]; 99.3% in experiment [6]. Besides, the growth in experiment [17] is 111%; in experiment [7], 123%; in experiment [9], 105%; in [10], 108%; in experiment [11], 99.3%; in experiment [18], 100%. The growth in experiment [12] is 107%; in [13], 102%; in experiment [14] it was -100% (active); in [15], 110%; in [16], 100%.
